Here are results for 40 sequences from the supplement of paper PMC10681739.
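Wherever RUNX1 binding intensity (PBM fluorescence), RUNX1 alone is given: Full-length recombinant human RUNX1 bound to double-stranded 36-bp genomic probes on a high-density microarray, scored as Alexa488 fluorescence per spot via anti-RUNX1 antibody, median of four replicate spots.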

RUNX1, sequence (Q01196 whole entry): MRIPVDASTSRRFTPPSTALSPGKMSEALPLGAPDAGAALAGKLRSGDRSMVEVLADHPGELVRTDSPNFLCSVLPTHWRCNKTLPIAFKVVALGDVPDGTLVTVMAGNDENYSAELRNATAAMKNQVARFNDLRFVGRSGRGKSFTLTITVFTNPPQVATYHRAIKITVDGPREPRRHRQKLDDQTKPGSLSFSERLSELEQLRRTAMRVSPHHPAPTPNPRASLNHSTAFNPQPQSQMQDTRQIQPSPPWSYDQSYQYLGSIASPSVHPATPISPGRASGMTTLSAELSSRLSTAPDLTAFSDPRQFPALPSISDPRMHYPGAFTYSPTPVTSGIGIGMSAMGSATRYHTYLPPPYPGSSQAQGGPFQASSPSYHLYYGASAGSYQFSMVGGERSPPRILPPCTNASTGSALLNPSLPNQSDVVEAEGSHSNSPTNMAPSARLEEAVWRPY

The target of one experiment is T1, ETS1 (UniProt P14921).
T1 sequence: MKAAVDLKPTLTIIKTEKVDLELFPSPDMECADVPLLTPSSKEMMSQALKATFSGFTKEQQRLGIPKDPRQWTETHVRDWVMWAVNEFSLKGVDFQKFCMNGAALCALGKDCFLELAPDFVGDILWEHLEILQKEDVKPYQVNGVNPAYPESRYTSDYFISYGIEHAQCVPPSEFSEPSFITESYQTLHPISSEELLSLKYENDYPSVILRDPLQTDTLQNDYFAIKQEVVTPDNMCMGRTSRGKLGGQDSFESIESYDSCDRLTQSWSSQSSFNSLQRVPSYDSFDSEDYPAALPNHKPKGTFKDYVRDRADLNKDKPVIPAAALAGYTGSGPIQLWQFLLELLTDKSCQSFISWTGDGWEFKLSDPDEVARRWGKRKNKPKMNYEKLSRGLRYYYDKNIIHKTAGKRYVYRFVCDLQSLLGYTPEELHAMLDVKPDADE
Briefly: ETS1 binding intensity (PBM fluorescence), ETS1 alone (arbitrary fluorescence units); higher = stronger binding. The conditions noted are these: ETS1 concentration 1 nM; RUNX1 concentration 0 nM.
TTTGTAAGAGGAGGAAGTGGTTTGTAAGAGGAGAAA displayed an ETS1 binding intensity of 2180.
Same read-out and setting: in the case of GAGGACGCGGAAGTCCTTCTTGCGGGGCGGAGCTAG it was 891.
The same measure, in the same setting: the value for GCCCAATTCCCGAATCCGGTCTGCGGCGCGCTCGGG was 583.
CTCCCACATCCGAAGCGGCGCAACCCACAACAGCCT had an ETS1 binding intensity of 445.
The same measure, in the same setting: the value for CCATTTCCGCGCACGTCTGCAGATGCGGTAGTCGAT was 413; that for GAGATACACAGCGACATCCGCCCGCAAGAGCATGGT was 823; that for TTCAATCACAGGAAACAGACGTCACCCACAGACCTA was 1090.
Same read-out and setting: in the case of AACTAAGTGCAGGGGAAGTTGTGGTTATTTTTTACC it was 657.
Same read-out and setting: the value for AGGTTCCGGCGAAAGTGACCGAAAGTAACCGCCGGG was 351; that for GGTTTCGCTTCCGGGTTAGGCGGCCGCAGAAGCGTA was 947.
With GCCGGGCACCCCGGAAGACCGCTGGGAACCGGCTTT, the ETS1 binding intensity was found to be 1080.
The same measure, in the same setting: in the case of TGCGCCGCGGAACCCGGAAGTGGTCACGGAGCTCGG it was 10600.
Still for that read-out and setting: the value for TCCAAGGCGGAAAAAACCCGCCCTAAACCGCACCCC was 464; that for GGGCGGGTCAGCGGAAGTGAGGGCGGTTGAGGCTGG was 4740; that for AGTGGCTACCACTTCCTTCTCTTACCACAGTTCCTT was 442.
AAAGCAAACAGGAAGTGCTGTGGTAACAAGGCCCCA gave an ETS1 binding intensity of 6830.
GTGGGGCGGGCTTCCGGCGCTCCCACCGCGAGCCGA: the ETS1 binding intensity turned out to be 921.
Take TGCATGTGCAGCAGAGGAAACCACAAGTTATTCCCT: the ETS1 binding intensity came out at 557.
In turn, AACTTCCGAGGGAACTAACTGGTTTTAACCACATTG registered an ETS1 binding intensity of 367.
In turn, TTATTTCCGGTGTTGATCTTTTTAGTGGTACCAGGC registered an ETS1 binding intensity of 3400.
Turning to TTTACTGAGAGGAAGTGGTTCTTGTGGGTGAAGGTC, the ETS1 binding intensity was found to be 2420.
The same measure, in the same setting: the value for CCTCCCTGAGGGGGAAGTGGTTTTTGAGTCTGAGTC was 579; that for CAGGCAGGATGTTGACTCAGCTGCCAAGTGGTTTTG was 1340; that for GAGAACTTCCGGTGCGCTCCCCGGGACTGCGGTCCC was 3420.
Same read-out and setting: in the case of ATGGGTACAGGATTTCCTTTTGTGGTGATGAAAATG it was 697.
Same read-out and setting: in the case of CGCCCACCACTTCCTGCTGGCGGTCGGCAAGCGTTG it was 1430.
The sequence GAGCGCAGGACGGAAGCTCGGTGCGGGTGCGGCCTC displayed an ETS1 binding intensity of 964.
The sequence CAGACCAGCCCAGGAAACAAGGAACCACAAAGCCAC displayed an ETS1 binding intensity of 656.
GGTCAGGTGGGCGTTTCCTGTGGGCGTCTCCAACTC showed an ETS1 binding intensity of 1240.
CTCCGGCGGAAGTTGTCTCTTCGCCGCCGCCGCAGC returned an ETS1 binding intensity of 3590.
Regarding CCAACGAGCACTTCCGCTTCCCGCAGCTCCAGCGGC, the ETS1 binding intensity was determined as 2400.
Still for that read-out and setting: in the case of TCCTGTAGTTTCCGGCTGAAGTGGTAAGGTTTTTGA it was 845.
Same read-out and setting: the value for ATGCTAGAAAGCAGGAAGCCACAGACACGCCCCAAC was 1180.
Still for that read-out and setting: the value for ACGTGATGGCAGTCTTCCTGCCCACAAGTTCTGGTC was 422; that for CTCCACCGGATGCAGCAATGAAGGCCGCAGGAATGG was 3160.
Consider TGTCATCCCGGAAACTGATAACAAGACCGCGAGTCA, for which the ETS1 binding intensity turned out to be 1910.
Take CCTCGCCCCCTTCCGCACCCACCCCACCGCGCTCCG: the ETS1 binding intensity is 807.
In turn, CTTTGCTGCAGGATGTTCTAACCACAAGCCCAGGAG gave an ETS1 binding intensity of 1070.
The same measure, in the same setting: the value for GCACAGGCCGGAAGGAAAAGGGTTGTGGGGCTCATT was 1290; that for GACACGTCTTTGGAAGGATGTGGTTGCCGTGGGTTT was 724.

The target of the next experiment is RUNX1 (UniProt Q01196). Briefly: RUNX1 binding intensity (PBM fluorescence), RUNX1 alone (arbitrary fluorescence units); higher = stronger binding. The conditions noted are these: RUNX1 concentration 2 nM; ETS1 concentration 0 nM. The procedure:
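Cooperative gcPBM on 36-bp genomic probes with neighbouring ETS1 and RUNX1 sites. Recombinant human RUNX1 (2 nM) was incubated alone or with ETS1 (25 nM) and detected with anti-RUNX1 antibody plus Alexa488 secondary. Values are medians over 4 replicate spots; the RUNX1+ETS1 data were normalised to the RUNX1-only data. The probes sit in constant array flanks that are not printed.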
TTTGTAAGAGGAGGAAGTGGTTTGTAAGAGGAGAAA yielded an RUNX1 binding intensity of 835.
The same measure, in the same setting: the value for GAGGACGCGGAAGTCCTTCTTGCGGGGCGGAGCTAG was 664; that for GCCCAATTCCCGAATCCGGTCTGCGGCGCGCTCGGG was 768.
Still for that read-out and setting: in the case of CTCCCACATCCGAAGCGGCGCAACCCACAACAGCCT it was 1120; in that of CCATTTCCGCGCACGTCTGCAGATGCGGTAGTCGAT, 853; in that of GAGATACACAGCGACATCCGCCCGCAAGAGCATGGT, 733.
As for TTCAATCACAGGAAACAGACGTCACCCACAGACCTA, the RUNX1 binding intensity amounted to 794.
On to AACTAAGTGCAGGGGAAGTTGTGGTTATTTTTTACC, for which the RUNX1 binding intensity worked out at 1270.
Still for that read-out and setting: the value for AGGTTCCGGCGAAAGTGACCGAAAGTAACCGCCGGG was 670; that for GGTTTCGCTTCCGGGTTAGGCGGCCGCAGAAGCGTA was 790.
Regarding GCCGGGCACCCCGGAAGACCGCTGGGAACCGGCTTT, the RUNX1 binding intensity turned out to be 656.
Still for that read-out and setting: in the case of TGCGCCGCGGAACCCGGAAGTGGTCACGGAGCTCGG it was 766.
Same read-out and setting: the value for TCCAAGGCGGAAAAAACCCGCCCTAAACCGCACCCC was 1470; that for GGGCGGGTCAGCGGAAGTGAGGGCGGTTGAGGCTGG was 742.
In turn, AGTGGCTACCACTTCCTTCTCTTACCACAGTTCCTT returned an RUNX1 binding intensity of 1550.
On the same count and under the same terms, in the case of AAAGCAAACAGGAAGTGCTGTGGTAACAAGGCCCCA it was 728; in that of GTGGGGCGGGCTTCCGGCGCTCCCACCGCGAGCCGA, 790.
Sequence TGCATGTGCAGCAGAGGAAACCACAAGTTATTCCCT showed an RUNX1 binding intensity of 1110.
In the case of AACTTCCGAGGGAACTAACTGGTTTTAACCACATTG, the RUNX1 binding intensity was determined as 886.
Regarding TTATTTCCGGTGTTGATCTTTTTAGTGGTACCAGGC, the RUNX1 binding intensity was 1070.
As for TTTACTGAGAGGAAGTGGTTCTTGTGGGTGAAGGTC, the RUNX1 binding intensity stood at 898.
Still for that read-out and setting: the value for CCTCCCTGAGGGGGAAGTGGTTTTTGAGTCTGAGTC was 859; that for CAGGCAGGATGTTGACTCAGCTGCCAAGTGGTTTTG was 719; that for GAGAACTTCCGGTGCGCTCCCCGGGACTGCGGTCCC was 729.
Consider ATGGGTACAGGATTTCCTTTTGTGGTGATGAAAATG, for which the RUNX1 binding intensity stood at 913.
The same measure, in the same setting: in the case of CGCCCACCACTTCCTGCTGGCGGTCGGCAAGCGTTG it was 1020; in that of GAGCGCAGGACGGAAGCTCGGTGCGGGTGCGGCCTC, 702.
CAGACCAGCCCAGGAAACAAGGAACCACAAAGCCAC had an RUNX1 binding intensity of 842.
On the same count and under the same terms, the value for GGTCAGGTGGGCGTTTCCTGTGGGCGTCTCCAACTC was 770.
Still for that read-out and setting: the value for CTCCGGCGGAAGTTGTCTCTTCGCCGCCGCCGCAGC was 792; that for CCAACGAGCACTTCCGCTTCCCGCAGCTCCAGCGGC was 914.
Same read-out and setting: the value for TCCTGTAGTTTCCGGCTGAAGTGGTAAGGTTTTTGA was 925.
On to ATGCTAGAAAGCAGGAAGCCACAGACACGCCCCAAC, for which the RUNX1 binding intensity is 857.
On the same count and under the same terms, the value for ACGTGATGGCAGTCTTCCTGCCCACAAGTTCTGGTC was 1250; that for CTCCACCGGATGCAGCAATGAAGGCCGCAGGAATGG was 712.
TGTCATCCCGGAAACTGATAACAAGACCGCGAGTCA gave an RUNX1 binding intensity of 807.
In the case of CCTCGCCCCCTTCCGCACCCACCCCACCGCGCTCCG, the RUNX1 binding intensity worked out at 2040.
On the same count and under the same terms, the value for CTTTGCTGCAGGATGTTCTAACCACAAGCCCAGGAG was 3030.
Consider GCACAGGCCGGAAGGAAAAGGGTTGTGGGGCTCATT, for which the RUNX1 binding intensity was found to be 814.
Still for that read-out and setting: the value for GACACGTCTTTGGAAGGATGTGGTTGCCGTGGGTTT was 786.
